In one test the target is KRTAP10-10. Description: pooled miR-30 sensor sort-seq; sequence = guide strand. Particulars: shRNA.
AAGACTCGGAGCAGGTAGGCAC yielded a sensor-assay potency score (higher = more potent) of -0.677.
Still for that read-out and setting: the result for TAGCAGACGGACTTAGAGCAGA reads -0.81; that for AAGCACACAGGCTTGTTACAGA, -0.517.
Same read-out and setting: the result for TAGCATGGGGTTGTGCAGGAGC reads -0.83; that for TGGTAGCATGGGGTTGTGCAGG, -1.66.
Same read-out and setting: the value for TGCAGGAGCTGGTGTAGCCTGA was -0.876.
TTAGTTCTGCAGAACTTGGGTC had a sensor-assay potency score (higher = more potent) of 0.494.
Same read-out and setting: the value for TAGACTGCTGGTAGCATGGGGT was -0.566; that for TAGGCACGAAGCACACAGGCTT was 0.129; that for TTACAGACGGGCACGCAGCAGA was -0.719.
Still for that read-out and setting: the value for TGGGCAGTCGACTACCCGCCAA was -1.3; that for TTGTTACAGACGGGCACGCAGC was -1.52.

For a further test, the target named is KRTAP10-2. The test is described as above. Conditions: shRNA.
The sequence TGGCCTGAGGAAAAGCTGCAGG yielded a sensor-assay potency score (higher = more potent) of -1.08.
Same read-out and setting: the value for TTGGTGCAGGCGCTGGAGCAGA was -1.45.
The same measure, in the same setting: the value for AGCAGGACTGCTGACACGGGGA was -1.24; that for TTGCAGCAGACGGACACACAGC was -1.17; that for TAGACTGCTGGCAGCACGGAGA was -0.939.
The same measure, in the same setting: the result for CAGCACACAGCTTTGCAGCAGA reads -2.3; that for AACAGGTACACAGCAGATGGAC, -1.3; that for AAGAGGATGACTCAGAGCAGGT, -1.29.
As to TGGGCACGCAGCACACAGCTTT, the sensor-assay potency score (higher = more potent) was -1.18.
Take AGCATGAAGAGGATGACTCAGA: the sensor-assay potency score (higher = more potent) was -1.89.
Still for that read-out and setting: the value for ACACAGCAGATGGACTTGCAGC was -1.45.
Same read-out and setting: the result for TACACAGCAGATGGACTTGCAG reads -0.914.

In a further test the target is KRTAP13-1. The test is described as above. Particulars: shRNA.
TCTGTAGCAAGAAGACTGGCAG gave a sensor-assay potency score (higher = more potent) of 0.163.
Still for that read-out and setting: the value for TCCACATAGGATGTCTGGCAGC was -1.92; that for TGGTCTGTAGCAAGAAGACTGG was -0.92.
Still for that read-out and setting: the result for TAGCAAGAAGACTGGCAGCTCC reads -0.434; that for TTGGTCTGTAGCAAGAAGACTG, -0.458.
Same read-out and setting: the value for TAACCCAGGGATCTGAAGCCAC was -0.898.
Turning to TAGACCTGGTTGCTGGGGTAGG, the sensor-assay potency score (higher = more potent) was -1.13.
The same measure, in the same setting: the value for TCCAACGCCATAGCCCAGGGAA was -1.31; that for ACATAGGATGTCTGGCAGCTGG was -1.73; that for TAGGAAAAGCCACAGGAGGAGG was -1.49.
TAGAATAAGAGGCTAATTCTTT came in with a sensor-assay potency score (higher = more potent) of -0.634.

Another test has as its target KRTAP13-2. The test is described as above. Particulars: shRNA.
As to AGGTAGTCACCACAGGAGCGGG, the sensor-assay potency score (higher = more potent) is -1.51.
With TCCACATAGGACGTCTGGCAGC, the sensor-assay potency score (higher = more potent) is -2.1.
Still for that read-out and setting: the result for TCGTCTTGCAAGGACTGCAGAG reads -0.616.
The same measure, in the same setting: the result for TCCAGATCCATAGCCGAGGGAA reads -1.28.

Source of the values: the OligoGym collection.
Further: reference of the scale not given here.
